Laboratory results: the supplement of paper PMC12350171
Structures can show the parent of a compound that is named as a salt. Unmarked numbers belong to inactive results.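 The calls were made as follows: active = AUC significantly below DMSO controls by Student t-fit with adjusted P under 0.01; inactive = not significantly reduced.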

Test system: Haemophilus parainfluenzae
Experiment: growth AUC normalised to DMSO control (fraction of control); higher = less growth inhibition, active = hit call of the paper
Details: 20 µM
Summary of the method: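 Pathogens were passaged twice under anaerobic conditions, then inoculated into pre-reduced mGAM plates at a starting OD578 of 0.01, with compound at 20 μM and 1% DMSO, and sealed with breathable membranes. For Haemophilus parainfluenzae, the medium was supplemented with hemin and NAD. OD578 was read every hour for 24 h in three biological replicates. Growth-curve AUC was calculated by the trapezoidal rule up to the exponential-to-stationary transition and normalised to DMSO controls on the same plate.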

| Structure (SMILES) | growth AUC normalised to DMSO control |
| --- | --- |
| C[C@@H]1CN(c2c(F)c(N)c3c(=O)c(C(=O)O)cn(C4CC4)c3c2F)C[C@H](C)N1 [Sparfloxacin] | 0.0765 (active) |
| CO/N=C(\C(=O)N[C@@H]1C(=O)N2C(C(=O)O)=C(C[N+]3(C)CCCC3)CS[C@H]12)c1csc(N)n1 [Cefepime hydrochloride] | 0.0407 (active) |
| CCc1cc(Cl)c(OC)c(C(=O)NC[C@@H]2CCCN2CC)c1O [(S,-) Eticlopride hydrochloride] | 0.958 |
| CC[N+](CC)(CC)CCOc1cccc(OCC[N+](CC)(CC)CC)c1OCC[N+](CC)(CC)CC [Gallamine triethiodide] | 1.09 |
| O=C(O)c1cccnc1 [Niacin] | 1.07 |
| O=C(C1CCCCC1)N1CC(=O)N2CCc3ccccc3C2C1 (centres undefined) [Praziquantel] | 1.04 |
| CC[C@H]1OC(=O)[C@H](C)[C@@H](O[C@H]2C[C@@](C)(OC)[C@@H](O)[C@H](C)O2)[C@H](C)[C@@H](O[C@@H]2O[C@H](C)C[C@H](N(C)C)[C@H]2O)[C@](C)(OC)C[C@@H](C)C(=O)[C@H](C)[C@@H](O)[C@]1(C)O [Clarithromycin] | 0.0384 (active) |
| C[C@H]1O[C@@H](O[C@H]2[C@@H](O)C[C@H](O[C@H]3[C@@H](O)C[C@H](O[C@H]4CC[C@@]5(C)[C@H](CC[C@@H]6[C@@H]5C[C@@H](O)[C@]5(C)[C@@H](C7=CC(=O)OC7)CC[C@]65O)C4)O[C@@H]3C)O[C@@H]2C)C[C@H](O)[C@@H]1O [Digoxin] | 0.979 |
| COc1cc(C(=O)NS(=O)(=O)c2ccccc2C)ccc1Cc1cn(C)c2ccc(NC(=O)OC3CCCC3)cc12 [Zafirlukast] | 0.825 |
| CCn1nc(C(=O)O)c(=O)c2cc3c(cc21)OCO3 [Cinoxacin] | 0.294 (active) |
| CC(=O)OC(C)C[N+](C)(C)C (centres undefined) [Methacholine chloride] | 0.979 |
| CC(=O)CC(c1ccc([N+](=O)[O-])cc1)c1c(O)c2ccccc2oc1=O (centres undefined) [Acenocoumarol] | 0.992 |
| Cc1ccc(N(CC2=NCCN2)c2cccc(O)c2)cc1 [Phentolamine hydrochloride] | 1.05 |
| CC1(C)S[C@@H]2[C@H](NC(=O)[C@H](N)c3ccccc3)C(=O)N2[C@H]1C(=O)O [Ampicillin trihydrate] | 0.0576 (active) |
| CC(Oc1c(Cl)cccc1Cl)C1=NCCN1 (centres undefined) [Lofexidine] | 0.993 |
| COc1c(O[C@@H]2O[C@H](CO)[C@@H](O)[C@H](O)[C@H]2O)cc2c(c1OC)-c1ccc(SC)c(=O)cc1[C@@H](NC(C)=O)CC2 [Thiocolchicoside] | 0.996 |
| COc1cccc(N(C)C(=S)Oc2ccc3c(c2)CCCC3)n1 [Liranaftate] | 1.01 |
| C[C@]12CC[C@H]3[C@@H](CCC4=CC(=O)CC[C@@]43C)[C@@H]1CC[C@@H]2C(=O)CO [Deoxycorticosterone] | 1.04 |
| Cc1ccc(C(=O)c2ccc(CC(=O)O)n2C)cc1 [Tolmetin sodium salt dihydrate] | 1.07 |
| COc1cc(C)c(/C=C/C(C)=C/C=C/C(C)=C/C(=O)O)c(C)c1C [Acitretin] | 0.995 |

| Structure (SMILES) | growth AUC normalised to DMSO control |
| --- | --- |
| O=C(NCC(O)CO)c1c(I)c(C(=O)NCC(O)CO)c(I)c(N(CCO)C(=O)CO)c1I (centres undefined) [Ioversol] | 1.06 |
| CCN(CC)CCc1nc(-c2ccccc2)no1 [Oxolamine citrate salt] | 1.05 |
| CN1CCCC(n2nc(Cc3ccc(Cl)cc3)c3ccccc3c2=O)CC1 (centres undefined) [Azelastine hydrochloride] | 0.994 |
| CNCC[C@@H](Oc1ccccc1C)c1ccccc1 [Tomoxetine hydrochloride] | 1.02 |
| Cc1cc(=O)n(-c2ccccc2)n1C [Antipyrine] | 0.988 |
| CC(=O)[C@H]1CC[C@H]2[C@@H]3C=CC4=CC(=O)CC[C@@]4(C)[C@@H]3CC[C@]12C [Dydrogesterone] | 1.02 |
| CCN(CC)CCOC(=O)C1(C2CCCCC2)CCCCC1 [Dicyclomine hydrochloride] | 0.87 |
| COC(=O)Nc1nc2cc(Sc3ccccc3)ccc2[nH]1 [Fenbendazole] | 1.04 |
| O=C(N/N=C/c1ccc([N+](=O)[O-])o1)c1ccc(O)cc1 [Nifuroxazide] | 0.532 (active) |
| CN1CCN(CC(=O)N2c3ccccc3C(=O)Nc3cccnc32)CC1 [Pirenzepine dihydrochloride] | 1.01 |
| CC(=O)O[C@]1(C(C)=O)CC[C@H]2[C@@H]3C=C(C)C4=CC(=O)CC[C@@H]4[C@H]3CC[C@@]21C [Nomegestrol acetate] | 0.976 |
| C[C@@H]1C[C@H]2[C@@H]3C[C@H](F)C4=CC(=O)C=C[C@]4(C)[C@@]3(F)[C@@H](O)C[C@]2(C)[C@@]1(O)C(=O)CO [Flumethasone] | 1 |
| CC1CC(OC(=O)c2ccccc2O)CC(C)(C)C1 (centres undefined) [Homosalate] | 0.983 |
| C#CCN(C)CCCOc1ccc(Cl)cc1Cl [Clorgyline hydrochloride] | 0.943 |
| c1ccc(-c2ccc(C(c3ccccc3)n3ccnc3)cc2)cc1 (centres undefined) [Bifonazole] | 0.998 |
| CC1(C)O[C@@H]2C[C@H]3[C@@H]4C[C@H](F)C5=CC(=O)CC[C@]5(C)[C@H]4[C@@H](O)C[C@]3(C)[C@]2(C(=O)CO)O1 [Flurandrenolide] | 1.03 |
| NS(=O)(=O)c1cc2c(cc1Cl)N=C(CSCc1ccccc1)NS2(=O)=O [Benzthiazide] | 0.987 |
| Nc1ccc(O)c(C(=O)O)c1 [Mesalamine] | 1.05 |
| C=CCc1ccccc1OCC(O)CNC(C)C (centres undefined) [Alprenolol hydrochloride] | 1.06 |
